The sample as a whole holds a higher share of hits than the screen did.
VACV Venus inh = vaccinia inhibition (Venus reporter); AID 720580; 330,000 tested, 0.46% active; Potency, µM (series often up to 36.5 µM), for the others: top-dose activity change, negative = inhibition, usual class: inhibitors; Vaccinia virus Venus reporter expression, fluorescence; calls by dose curve; tested in A549 cells; note: potency is the fitted concentration of half-maximal effect; % is set by controls: 0 for no effect and ±100 for the full control effect; nearly all actives have a fitted effect of over 30% in size
MARV entry inh = inhibitors of Marburg virus binding or cell entry; Marburg virus pseudotyped entry inhibition, cell reporter; 300,000 tested, 1.8% active; AID 540276; Potency, µM (titrated, usually from 37.8 µM), for inactives: top-dose activity change, negative = inhibition, usual class: inhibitors; calls by dose curve; tested in HEK293 cells; note: potency is the fitted concentration of half-maximal effect; % is set by controls: 0 for no effect and ±100 for the full control effect
Shiga toxin inh = inhibitors of Shiga toxin in Vero cells. AID 2315. inhibition, % at 38.7 µM. 290,000 tested, 9.2% active. Vero cells, Shiga toxin protein synthesis inhibition reporter; in the data active = inhibition mostly above about 28%, no sharp cut-off; inactive = mostly below about 43%; note: 0% is about no effect
Cycloheximide cs = counter-screen hit for Shiga toxin inhibitors, cycloheximide; AID 2314; cell reporter, cycloheximide protein synthesis inhibition counterscreen; max response, %; 300,000 tested, 12% active; in the data active = max response mostly above about 13%, no sharp cut-off; inactive = mostly below about 14%; note: read at 38.3 µM for the half of the compounds with a filed dose; 0% is about no effect
VACV mCherry inh = inhibitors of vaccinia virus infection (mCherry reporter signal). Vaccinia virus mCherry reporter infection, fluorescence. Potency, µM (titrated, usually from 36.5 µM), for inactives: at the highest dose activity change, negative = inhibition, hits mostly inhibitors. 310,000 tested, 0.63% active; calls by dose curve; tested in A549 cells; note: potency is the fitted concentration of half-maximal effect; % is set by controls: 0 for no effect and ±100 for the full control effect; nearly all actives have a fitted effect of over 35% in size
Lassa entry inh = Lassa virus entry inhibition; Lassa virus pseudotype entry inhibition, cell reporter; Potency, µM (top dose mostly 37.9 µM), for inactives: at the top dose activity change, negative = inhibition, usual class: inhibitors; 300,000 tested, 1.2% active; calls by dose curve; tested in HEK293 cells; note: potency is the fitted concentration of half-maximal effect; % is set by controls: 0 for no effect and ±100 for the full control effect; nearly all actives have a fitted effect of over 50% in size
* hit, by the source's call; i = inactive; ? = inconclusive; . = not tested or not shown; ! = a repeat was not active; [ ] = another dose, or the depositor's remark.

SMILES	VACV Venus inh	MARV entry inh	Shiga toxin inh	Cycloheximide cs	VACV mCherry inh	Lassa entry inh
CCOc1ccc(N2CC(C(=O)Nc3ccc4c(c3)OCCO4)CC2=O)cc1 (centres undefined)	-9%	-23%[46.1 µM]	62*	50*	2%	15%
CC(c1ccccc1)N1CCn2c(nc3cc(NC(=O)c4cccs4)ccc32)C1 (centres undefined)	-23%	-30%	26	21*	-9%	-17%
Cc1ccc2nc(Nc3nc(CSc4nnnn4-c4ccccc4)cc(=O)[nH]3)nc(C)c2c1	.	0%	-9	-3	.	-2%
CSc1cccc(NC(=S)N(CCN(C)C)C(C)c2ccccn2)c1 (centres undefined)	?	10µM*	-3	1	-27%	?
CCN(Cc1ccccc1)C(=O)Cn1cc(S(=O)(=O)Cc2cccc(Cl)c2)c2ccccc21	-8%	.	.	.	-13%	-16%[46.1 µM]
S=c1[nH]c2cc3ccccc3cc2[nH]1	.	.	98*!	43*!	.	.
COC(=O)c1cccc(NC(=O)Nc2ccc(Cl)c(Cl)c2)c1	?	20%	59*	38*	?	33%[14.3 µM]
CCc1ccc2[nH]c(C(=O)N(C)c3ccc(F)cc3F)cc2c1	-17%	-2%	-4	12	-12%	2%
Cn1ncc2c(Nc3cc(C(F)(F)F)ccc3Cl)ncnc21	-9%	.	.	.	-26%	?
O=C(CS)Nc1ccc2ccccc2c1	-12%	20%[46.1 µM]	49	15	?	2%
CCN(CC)C(=O)c1sc2c(c1C)c(=O)n(-c1ccc(Cl)c(Cl)c1)c(=O)n2CC(=O)Nc1cccc(OC)c1	-16%	.	.	.	-18%	-22%[46.1 µM]
CCOc1ccc(CCNC(=O)c2cccc(Nc3nc4ccccc4nc3-n3nc(C)cc3C)c2)cc1OCC	-10%	4%[46.1 µM]	.	.	-2%	-1%[46.1 µM]
O=C(CSc1nc(=O)n(CCN2CCOCC2)c2c1CCC2)Nc1cccc(Cl)c1	-3%[7.34 µM]	.	.	.	-1%[7.34 µM]	6%[46.1 µM]
O=C(NC1CCCCC1)c1cc(-c2ccccc2O)on1	-14%	-21%[46.1 µM]	109*	27*	1%	?
COc1ccc(C(=O)Cn2cnc3ccccc3c2=O)cc1	-5%	5%[46.1 µM]	89*	41*	-4%	3%
O=C(C[n+]1cc(-c2ccc(F)cc2)n2c1CCC2)c1cccs1	-16%	16%[46.1 µM]	89*	18*	i	8%
CCOC(=O)c1ccc(C(=O)NNC(=O)C2C3C=CC(C3)C2C(=O)O)cc1 (centres undefined)	.	.	15	-2	.	.
Cc1ccc(-c2cc3nc(C)cc(NCc4ccco4)n3n2)cc1	-8%	?	59*	55*	-20%	40%[14.3 µM]
O=C(Nc1ccc(N2CCOCC2)cc1)c1ccc2ncsc2c1	-4%	?	.	.	-12%	?
CCc1c(C)[nH]c2ccc(C)cc2c1=O	-4%	?	45*	22*	-7%	?
CCN1CCN(c2ccc(S(=O)(=O)N3CCCCC3)cc2NC(=O)/C=C/c2ccc(OC)c(OC)c2)CC1	-22%	?	.	.	-10%	17%
O=C(c1cnccn1)N1CCc2c([nH]c3ccccc23)C1c1cccc(Cl)c1 (centres undefined)	.	.	27*	12*	.	.
COc1cccc(-n2c(=O)c3sc4ccccc4c3n(CC(=O)Nc3ccc(F)cc3F)c2=O)c1	-18%	9%[46.1 µM]	.	.	-22%	0%[46.1 µM]
NC(=S)NC(=O)/C=C/c1ccccc1	?	?	66*	30*	?	-35%
Cc1ccccc1OCC(=O)OCC(=O)c1cc(C)n(C2CC2)c1C	-6%	2%	.	.	-11%	-8%
SMILES	VACV Venus inh	MARV entry inh	Shiga toxin inh	Cycloheximide cs	VACV mCherry inh	Lassa entry inh
COc1ccccc1C=CC1=CC2(C)CC1(C)C(c1ccccc1OC)CC2=O (centres undefined)	.	-29%[14.2 µM]	.	.	.	.
O=[N+]([O-])c1cccc(/C=N\N=C2c3ccccc3-c3ccccc32)c1O	-5%	-2%	-3	7	-19%	9%
Cc1cc(C)n2c(Nc3ccc4c(c3)OCCO4)c(-c3ccccc3)nc2n1	?	?	52*	46*	-13%	-18%[46.1 µM]
CCCC(=O)N/C(N)=N/c1nc(C)c2ccccc2n1	-47%	?	18	17*	-16%	?
CSc1ccc(Cl)c(C(=O)Nc2ccc(C)cn2)c1	-19%	?	36	25*	-19%	?
Cc1cc(/C=C(\C#N)C(=O)N2CCCCC2)cc(C)c1O	-20%	?	51*	17	?	?
CCCN1Cc2cccc(C(=O)Nc3ccc4c(c3)OCCO4)c2C1=O	-1%	.	59	19*	-6%	.
CC(C)CON=C1C[C@@H](O)[C@@H](O)[C@@H]2[C@H]3C(=O)N(c4cccc(Oc5ccccc5)c4)C(=O)[C@@H]3CC[C@H]12	.	-1%[14.2 µM]	.	.	.	.
COc1ccc(NC(=O)CCn2nnc(-c3ccc(C)cc3)n2)cc1OC	.	4%	-3	-2	.	-3%
Cc1ccc(NC(=O)c2cc3ccccc3o2)cc1S(=O)(=O)N(C)C	-6%	16%	78	54*	-2%	?
O=C1c2ccccc2NC2(CCCC2)N1O	-24%	15%[46.1 µM]	53*	16*	.	12%
CC(=O)c1sc(N/N=C\c2cccc(Br)c2)nc1C	?	?	85*	67*	?	14µM*
Cc1cc(Oc2nnnn2-c2ccccc2)ccc1Cl	.	?	42	30*	.	?
O=C(NC(=Nc1nc2ccccc2o1)NC(=O)c1ccccc1)c1ccccc1	-5%	?	15	-2	-11%	12%
O=C(NCc1ccc(Cl)cc1)c1ccc(CSc2nc3ccncc3[nH]2)cc1	-10%	-17%[46.1 µM]	-4	2	4%	?
Cc1cc(C)nc(CCNC(=O)c2cc(COc3c(C)cccc3C)on2)n1	-16%	?	-18	16*	i	?
CC(=O)OC[C@H]1O[C@H](CC=NO[C@@H](C)CN2CCCc3nc(C)c(C)cc32)C=C[C@@H]1OC(C)=O	.	9%[14.2 µM]	.	.	.	.
COc1ccc(Nc2nc(C)cc(-c3cc(-c4ccccc4)on3)n2)cc1	?	.	.	.	-20%	.
O=C(N/N=C/c1ccc2nccnc2c1)c1ccccc1O	.	.	24	15*	.	.
Cc1cc2c(c(C)c1Cl)C(c1ccc3c(c1)OCO3)CC(c1ccccc1)O2 (centres undefined)	.	.	28	14	.	.
O=C(NC(=S)Nc1ccc(N2CCOCC2)c(Cl)c1)c1cccs1	-13%	?	60*	30*	i	3%[46.1 µM]
CSc1ccc(/C=C/c2cc(=O)c3ccccc3[nH]2)cc1	-13%	?	74*	15*	-17%	3%

Bioassay records deposited in PubChem BioAssay by National Center for Advancing Translational Sciences (NCATS).
